Results filed as inconclusive are left out. The source made the active and inactive calls. Calls come from the whole dose curve; as a rule, active = well fitted curve in the direction sought with a large enough effect; inconclusive = small, poorly fitted or top-dose-only effect, or another doubt; inactive = no such curve, though single readings can be large; an effect the other way counts as inactive or inconclusive.
Key:
NIH3T3 = test: qHTS assay to identify novel small-molecules to repurpose for Merkel cell carcinoma treatment (AID 1296009); settings: MCC and control cell lines, CellTiter-Glo viability, 72 h; series mostly up to 44.8 µM; note: nearly all actives have a fitted effect of over 60% in size
Outline: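 qHTS format: cells treated with library compounds in DMSO across 8 (NPC) or 11 (MIPE) concentrations. Readout after 72 hr at 37 degree celsius was CellTiter-Glo luminescence.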

C33A = test: Primary qHTS to identify gynecologic anti-cancer compounds using libraries of approved drugs and bioactive compounds (AID 1345084); settings: Gynecologic cancer cell panel viability, ATPlite luminescence, 48 h; series mostly up to 57.5 µM; note: nearly all actives have a fitted effect of over 55% in size; note: potency is the fitted concentration of half-maximal effect; for activity change, negative = cytotoxicity: % is set by controls: 0 for no effect and ±100 for the full control effect
Outline: (§1)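 Measured: luminescence after ATPlite addition (15 min, RT). Exposure: 48 h, 37 C, 5% CO2.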

CAOV3 = test: as above; settings: Gynecologic cancer cell panel viability, ATPlite luminescence, 48 h; series mostly up to 57.5 µM
Outline: as §1

CASKI = test: as above; settings: Gynecologic cancer cell panel viability, ATPlite luminescence, 48 h; series mostly up to 57.5 µM
Outline: as §1

Es-2 = test: as above; settings: Gynecologic cancer cell panel viability, ATPlite luminescence, 48 h; series mostly up to 57.5 µM
Outline: as §1

HeLa = test: as above; settings: Gynecologic cancer cell panel viability, ATPlite luminescence, 48 h; series mostly up to 57.5 µM
Outline: as §1

Hek293T = test: as above; settings: Gynecologic cancer cell panel viability, ATPlite luminescence, 48 h, control line for the selectivity index; series mostly up to 57.5 µM
Outline: as §1

JEG-3 = test: as above; settings: Gynecologic cancer cell panel viability, ATPlite luminescence, 48 h; series mostly up to 57.5 µM
Outline: as §1

OV90 = test: as above; settings: Gynecologic cancer cell panel viability, ATPlite luminescence, 48 h; series mostly up to 57.5 µM
Outline: as §1

PA-1 = test: as above; settings: Gynecologic cancer cell panel viability, ATPlite luminescence, 48 h; series mostly up to 57.5 µM
Outline: as §1

CC(=O)NC[C@H]1CN(c2ccc(N3CCSCC3)c(F)c2)C(=O)O1
inactive: Potency (NIH3T3) | Potency (C33A) | Potency (CAOV3) | Potency (CASKI) | Potency (Es-2) | Potency (HeLa) | Potency (Hek293T) | Potency (JEG-3) | Potency (OV90) | Potency (PA-1)

NC(=O)c1cccc2[nH]c(-c3ccc(C4CCCN4)cc3F)nc12 (centres undefined)
active: Potency (C33A) 17.8 µM | Potency (CAOV3) 10 µM | Potency (Es-2) 15.8 µM | Potency (Hek293T) 12.6 µM | Potency (JEG-3) 11.2 µM
inactive: Potency (NIH3T3)

COCC(c1ccc(C(F)(F)F)cc1)N1CCN(C2(C)CCN(C(=O)c3c(C)ncnc3C)CC2)CC1C (centres undefined)
inactive: Potency (NIH3T3) | Potency (C33A) | Potency (CAOV3) | Potency (CASKI) | Potency (Es-2) | Potency (HeLa) | Potency (Hek293T) | Potency (JEG-3) | Potency (OV90) | Potency (PA-1)

CC1=C2C[C@@]3(C)C(CCC[C@@H]3C)C(O)C2OC1=O (some centres undefined)
inactive: Potency (NIH3T3) | Potency (C33A) | Potency (CAOV3) | Potency (CASKI) | Potency (Es-2) | Potency (HeLa) | Potency (Hek293T) | Potency (JEG-3) | Potency (OV90) | Potency (PA-1)

O=S(=O)(N[C@H]1CCCC[C@@H]1N1CCOCC1)c1ccc(Cl)cc1
inactive: Potency (NIH3T3) | Potency (C33A) | Potency (CAOV3) | Potency (CASKI) | Potency (Es-2) | Potency (HeLa) | Potency (Hek293T) | Potency (JEG-3) | Potency (PA-1)

CC[C@@H]1C[C@]1(NC(=O)[C@@H]1C[C@@H]2CN1C(=O)[C@H](C(C)(C)C)NC(=O)OCC(C)(C)CCCCc1cccc3c1CN(C3)C(=O)O2)C(=O)NS(=O)(=O)C1CC1
inactive: Potency (NIH3T3) | Potency (C33A) | Potency (CAOV3) | Potency (CASKI) | Potency (Es-2) | Potency (HeLa) | Potency (Hek293T) | Potency (OV90) | Potency (PA-1)

C[C@H]1CC[C@@]2(OC1)O[C@H]1CC3C4CC[C@H]5C[C@@H](O)CC[C@]5(C)C4=CC(=O)[C@]3(C)[C@H]1[C@@H]2C (some centres undefined)
inactive: Potency (NIH3T3) | Potency (C33A) | Potency (CASKI) | Potency (Es-2) | Potency (HeLa) | Potency (Hek293T) | Potency (JEG-3) | Potency (OV90) | Potency (PA-1)

O=C(Nc1ccc(CN2CCOCC2)cc1)c1ccc(-c2cccc(Cl)c2)o1
inactive: Potency (C33A) | Potency (CAOV3) | Potency (CASKI) | Potency (Es-2) | Potency (HeLa) | Potency (Hek293T) | Potency (JEG-3)

CC(=O)C1=CCC2C3CC=C4CC(O)CC(O)C4(C)C3C(O)CC12C (centres undefined)
inactive: Potency (NIH3T3) | Potency (CAOV3) | Potency (HeLa) | Potency (Hek293T) | Potency (JEG-3) | Potency (OV90) | Potency (PA-1)

C=CC(C)(C)c1[nH]c2ccccc2c1C[C@@H]1NC(=O)[C@H](C)NC1=O
inactive: Potency (NIH3T3) | Potency (C33A) | Potency (CASKI) | Potency (Es-2) | Potency (HeLa) | Potency (Hek293T) | Potency (JEG-3) | Potency (OV90) | Potency (PA-1)

CC(=O)OC(C)(C)/C=C/C(=O)C(C)(O)C1C(O)CC2(C)C3CC=C(C(C)(C)C(=O)O)C(CC(=O)O)C3(C)C(=O)CC12C (centres undefined)
inactive: Potency (NIH3T3) | Potency (C33A) | Potency (CASKI) | Potency (Es-2) | Potency (HeLa) | Potency (Hek293T) | Potency (JEG-3) | Potency (OV90) | Potency (PA-1)

COC1CC(O[C@H]2CC[C@]3(C)C4CC[C@@]5(C)C(=O)[C@]4(CC[C@@H]3C2)CC[C@@H]5C2=CC(=O)OC2)OC(C)C1OC1OC(COC2OC(CO)C(O)C(O)C2O)C(O)C(O)C1O (some centres undefined)
inactive: outcome (NIH3T3) inactive [at 9.27 µM]
active: Potency (C33A) 2.82 µM | Potency (Es-2) 2.82 µM | Potency (PA-1) 3.16 µM

COC1CC(O[C@H]2CC[C@]3(C)C4CC[C@]5(C)C(C6=CC(=O)OC6)=CCC56OC46CC[C@@H]3C2)OC(C)C1O[C@@H]1O[C@H](CO[C@@H]2O[C@H](CO)[C@@H](O)[C@H](O)[C@H]2O)[C@@H](O)[C@H](O)[C@H]1O (some centres undefined)
active: Potency (C33A) 2.82 µM | Potency (Es-2) 3.16 µM | Potency (HeLa) 3.55 µM | Potency (Hek293T) 2.82 µM | Potency (PA-1) 3.98 µM
inactive: outcome (NIH3T3) inactive [at 9.27 µM] | activity change, negative = cytotoxicity (CASKI) -27.8% [at 11.6 µM]

OC(c1ccc(-c2ccc(CN3CCN(Cc4ccncc4)CC3)cc2)c(F)c1)(C(F)(F)F)C(F)(F)F
inactive: Potency (C33A) | Potency (CAOV3) | Potency (CASKI) | Potency (Es-2) | Potency (HeLa) | Potency (Hek293T) | Potency (JEG-3) | Potency (OV90)

CCCc1cc(C)n(C)c(=O)c1CN(C)C(=O)c1cc(-c2ccc(N3CCN(C(C)C)CC3)nc2)cc2c1cnn2C(C)C
inactive: Potency (NIH3T3) | Potency (CASKI) | Potency (Es-2) | Potency (Hek293T) | Potency (JEG-3) | Potency (OV90) | Potency (PA-1)

CC(=O)c1ccc2c(c1)[C@H](NC(=O)c1ccc(F)c(Cl)c1)[C@H](O)C(C)(C)O2
inactive: Potency (NIH3T3) | Potency (C33A) | Potency (CASKI) | Potency (Es-2) | Potency (HeLa) | Potency (Hek293T) | Potency (JEG-3) | Potency (OV90) | Potency (PA-1)

O=C1Cc2c([nH]c3ccc(Br)cc23)-c2ncccc2N1
inactive: Potency (NIH3T3) | Potency (C33A) | Potency (CASKI) | Potency (Es-2) | Potency (Hek293T) | Potency (JEG-3) | Potency (PA-1)

O=C(NCCN1CCC(n2c(=O)[nH]c3ccccc32)CC1)c1cc2cc(F)ccc2[nH]1
inactive: Potency (NIH3T3) | Potency (C33A) | Potency (CASKI) | Potency (Es-2) | Potency (HeLa) | Potency (Hek293T) | Potency (JEG-3) | Potency (OV90) | Potency (PA-1)

CCN(Cc1ccccc1)C(=O)Cn1c(=O)n(C)c2cnc(-c3ccccc3)nc21
inactive: Potency (NIH3T3) | Potency (C33A) | Potency (CASKI) | Potency (Es-2) | Potency (HeLa) | Potency (Hek293T) | Potency (JEG-3) | Potency (OV90) | Potency (PA-1)

CC(C)(O)/C=C/C(=O)[C@](C)(O)[C@H]1[C@H](O)C[C@@]2(C)[C@@H]3CC=C4[C@@H](C[C@H](O[C@@H]5O[C@H](CO)[C@@H](O)[C@H](O)[C@H]5O)C(=O)C4(C)C)[C@]3(C)C(=O)C[C@]12C
inactive: Potency (NIH3T3) | Potency (C33A) | Potency (CASKI) | Potency (Es-2) | Potency (HeLa) | Potency (Hek293T) | Potency (JEG-3) | Potency (OV90) | Potency (PA-1)
